Rows were chosen to be rich in hits. Some 1.1% of all compounds tested hit in one or more screens of this group.
HIF act: HIF pathway transcriptional activation; 0.32% of 300,000 active; AID 1910; U2OS HRE-luciferase reporter, luminescence; normalized: DMSO 0%, desferrioxamine 100%; activation, % at 7.5 µM (by protocol);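 active = mean activation of at least 10% of the iron chelator positive control signal, with at least half of replicates also reaching 10%; inconclusive = mean and replicate majority disagree about reaching 10%; inactive = mean and most replicates under 10%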
zVAD death inh: blocks zVAD induced death of L929 cells | viability rescue, % at 10 µM | 0.38% of 220,000 active | L929 zVAD necroptosis rescue, ATP luminescence, 24 h; with zVAD 60 µM | AID 1377;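 active = activation, scaled between plate controls, above about 75%, limit read from the data; inactive = activation under that limit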;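 note: 0% = zVAD with DMSO and 100% = DMSO alone without zVAD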
TNF death inh: inhibitors of TNF-alpha induced necroptosis in Jurkat FADD-/- cells; Jurkat FADD-/- TNF necroptosis rescue, ATP luminescence, 24 h; 0 = TNF only, 100 = no-TNF cells; 0.068% of 220,000 active; activation (protection from cell death), % at 10 µM; AID 463075;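 active = activation, meaning protection from cell death, of at least 50% relative to plate controls; inactive = activation below 50%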;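 note: necroptosis triggered by 40 ng/mL TNF-alpha added together with compound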
Calb FLC: affects C. albicans growth with fluconazole; AID 1979; 0.57% of 300,000 active; C. albicans CaCi-2 (fluconazole-resistant clinical isolate) + fluconazole, Alamar Blue growth, 48 h; growth inhibition, % (test concentration not listed);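 active = growth inhibition above about 58% in most replicates, limit read from the data, passing the limit was not always enough; inconclusive = exactly half the replicates above a set limit; inactive = most replicates below a set limit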;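 note: all wells also contain fluconazole at 8 µg/ml as a sub-toxic cotreatment; 0% = median of DMSO wells and 100% = median of geldanamycin control wells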
Starred values were filed as active, the others as inactive; ? = inconclusive; nt = no result shown.

SMILES	HIF act	zVAD death inh	TNF death inh	Calb FLC
O=C(NCC1CCCO1)c1ccc([N+](=O)[O-])o1 (centres undefined)	0	nt	nt	-6
COc1ccc(-c2nnc(Nc3nc4c(OC)cccc4s3)o2)c(OC)c1	2	8	1	101*
O=S(=O)(NCC1(N2CCOCC2)CCCCC1)c1ccc(F)c(F)c1F	-1	nt	nt	-3
c1cc(Nc2ncnc3sc4c(c23)CCC4)ccn1	1	0	-1	-1
O=c1oc2ccccc2c(O)c1Sc1ccc(Cl)cc1	-1	nt	nt	-3
COc1ccc(-c2nnc(NC(=O)c3ccc(S(=O)(=O)N4CCc5ccccc5C4)cc3)o2)cc1	-19	1	-2	97*
Cc1ccc(-n2nc3c(=O)n(CC(=O)NCc4ccccc4)nc(C)c3c2C)cc1	89*	nt	nt	8
COc1ccnc(Oc2cccc(C(F)(F)F)c2)c1C(=O)N/C=N/OCc1ccccc1F	0	0	2	108*
O=[N+]([O-])c1cc(Cl)c2cccnc2c1O	0	2	-1	102*
CC(=O)NC(c1ccc(C)cc1)c1cc([N+](=O)[O-])c2cccnc2c1O (centres undefined)	0	2	-6	109*
COCCNC(=O)CN1C(=O)NC2(CCCc3cc(OC)ccc32)C1=O (centres undefined)	-1	nt	nt	-5
Cc1ccc(O)c(NC(=O)c2ccc3c(c2)C(=O)N(Cc2cccnc2)C3=O)c1	0	nt	nt	-4
CCOC(=O)c1ccccc1OCc1cc(/C=N/n2cnnc2)ccc1OC	5	1	-4	102*
CCCC(=O)N1CCCC(C(=O)c2ccc(OC)c(OC)c2)C1 (centres undefined)	-1	nt	nt	1
CC(C)N(CCNC(=O)c1ccc(CS(=O)(=O)c2c(Cl)cccc2Cl)o1)Cc1ccccc1	0	nt	nt	-7
CC(C)CC(=O)Nc1ccc2c(c1)nc(CCN1CCCCC1)n2C	-1	nt	nt	9
CCC(C)(C)c1ccc(OCCCC[n+]2ccc(C)cc2)c(C(C)(C)CC)c1	0	0	-14	94*
Cc1cccc(C)c1Nc1c(-c2ccccn2)nc2ccccn12	28*	4	-3	-15
O=C(Nc1ccc(O)c(C(=O)O)c1)c1cccc(NC(=O)c2ccco2)c1	1	nt	nt	-7
COC(=O)C1CCN(S(=O)(=O)CCNC(=O)c2ccc(F)cc2)CC1	1	nt	nt	-6
COc1ccccc1/C=N\NC(=O)c1c(C)nc2ccc(Cl)cn12	1	nt	nt	-28
c1ccc(C(c2c[nH]c3ccccc23)c2c[nH]c3ccccc23)nc1	0	0	-2	4
CCc1cc(C(=O)Nc2cc(S(=O)(=O)N(C)C)ccc2C)sc1C	0	18	4	2
Cc1ccc(O)c(-c2cc3ccccc3[nH]2)c1	2	-1	-3	83*
CC(OC(=O)CCOc1ccccc1)C(=O)Nc1ccc(Cl)cn1 (centres undefined)	-1	nt	nt	-14
SMILES	HIF act	zVAD death inh	TNF death inh	Calb FLC
CCC(=O)C1CCCN(C(=O)CCc2nnc(C3(c4ccc(Cl)cc4)CCC3)o2)C1 (centres undefined)	3	nt	nt	8
CCn1c(SCC(=O)c2ccc(O)c(O)c2)nnc1-c1ccccc1OC	0	1	-4	96*
CCCn1c2ccccc2c2cnn(CC(=O)NC3CCCC(C)C3C)c(=O)c21 (centres undefined)	13*	nt	nt	1
C/C(=N\Nc1ccc2nncn2n1)c1ccccn1	129*	40	-18	2
COc1ccc(-n2ncc3c2CC(C)(C)CC3NC(=O)c2cnc(C)cn2)cc1 (centres undefined)	0	nt	nt	1
CC(=O)NC(c1ccccc1)c1cc(Cl)c2cccnc2c1O (centres undefined)	4	nt	nt	105*
COC(=O)[C@H](Cc1ccccc1)[C@@H](C)OS(N)(=O)=O	0	nt	nt	-15
Cc1ccc2nc(SCC(=O)c3ccc(O)cc3O)[nH]c2c1	3	2	3	3
Cc1nnc(NC(=O)c2ccc(S(=O)(=O)N3CCCCCC3)cc2)o1	0	0	0	63
O=C(CSc1nnc(-c2ccco2)n1Cc1ccccc1)OC1CCCCC1	7	0	-3	97*
COc1ccc(-c2cn(CCO)nc2-c2ccc(OC)cc2)cc1	-3	nt	nt	-6
CCOC(=O)C1=C(C)NC(C)=C(C(=O)OCC)C1C(=O)OCC(=O)N(C)C1CCS(=O)(=O)C1 (centres undefined)	13*	2	1	-10
COC(=O)c1ccc(COc2ncnc3ccccc23)o1	1	nt	nt	-3
CCCc1ccc(-c2ccc(/C=C/C(=O)O)cc2)nc1	-6	-1	1	15
COCc1nnc(NC(=O)c2ccc(S(=O)(=O)N3CCCCCC3)cc2)o1	0	1	-1	80*
Cc1cc(NC(=O)CSCC(=O)Nc2nc3c(C)cccc3s2)no1	-1	nt	nt	2
CCC(=O)NC(c1ccc(C)cc1)c1ccc2cccnc2c1O (centres undefined)	97*	nt	nt	0
Fc1ccccc1Nc1nc(NCc2ccco2)nc(N2CCOCC2)n1	0	4	2	-30
COc1ccc(N(C(=O)Cn2nnc3ccccc32)C(C(=O)NC(C)(C)C)c2ccc(OC)c(O)c2)cc1 (centres undefined)	1	-1	0	78*
CCOC(=O)CN1C(=N)N(c2nc(NC(C)C)nc(NC(C)C)n2)CC1=O	11*	0	0	-19
CCOC(=O)c1c(C)[nH]c(C(=O)OCc2ccc(F)cc2)c1C	3	nt	nt	3
Cc1ccc(NC2=CC(=O)C(=O)c3ccccc32)cc1	-7	46	-12	101*
Cc1cccc(Cc2nnc(CCC(=O)N3CCCCC3c3nccs3)o2)c1 (centres undefined)	0	1	0	100*
Cc1c(NC(=O)CSCc2c(F)cccc2Cl)c(=O)n(-c2ccccc2)n1C	-1	0	1	0
O=C(CSc1ccc(Cl)cc1)N1N=CCC1c1ccccc1 (centres undefined)	0	65	100*	14
SMILES	HIF act	zVAD death inh	TNF death inh	Calb FLC
Cc1ccc(C(=O)N2CCC3(CC2)Oc2ccc(F)cc2C(=O)C32CC(c3ccccc3)=NO2)s1 (centres undefined)	-1	0	1	28
Cc1ccc(NC(=O)CNC(=O)c2ccc(Oc3ccccc3)cc2)nc1	0	nt	nt	89*
O=C(CCC(=O)Nc1ccccc1Cl)NNS(=O)(=O)c1ccc(Cl)cc1	nt	nt	nt	111*
O=C(O)CC1(CC(=O)NCc2ccccn2)CCCCC1	0	1	2	0
COC(C(=O)Nc1ccc(F)c(F)c1)c1ccccc1 (centres undefined)	0	13	99*	-8
O=[N+]([O-])c1ccc(O)c(/C=N/n2c(CO)nc3ccccc32)c1	2	1	0	3
c1ccc(N/N=C(\Cc2ncc[nH]2)c2ccccc2)cc1	1	0	1	114*
C/C(=N\NC(=O)c1cccc(N/N=C(\C)c2cc(O)ccc2O)c1)c1cc(O)ccc1O	1	70	-11	103*
